The structures appear in SMILES notation. Hit rate of the full screen: of about 10,000 compounds, about 320 (3.2%) were called active. Shown is part of a subset that was picked to be rich in actives. Values without a mark were called inactive. Rule as the data show it: active = CPE inhibition mostly above about 9.1% (no sharp cut-off); inactive = mostly below about 7.2%.

This experiment in a line: antivirals protecting cells from dengue CPE – CPE readout, HTS (AID 540333). The note with it: Dengue virus CPE inhibition in host cells, at 20 µM; stronger effect = higher value.
As for `COc1ccc(/C=N/OCC(=O)NC(c2ccccc2)c2ccccc2)cc1OC`, the CPE inhibition was 7.42%.
Take `Cc1ccc(C)c(NC(=O)CSc2nnc(-c3n[nH]c4ccccc34)o2)c1`: the CPE inhibition was 0.235%.
The figure for `N/C(=N\OC(=O)Cc1ccccc1[N+](=O)[O-])c1ccncc1` is 0.175%; for `CC(C)/C=N/NC(=O)c1cccc(N2CCCC2=O)c1` it is 0.335%.
Consider `Cc1nn(-c2ccccc2)c(Cl)c1/C=N/NC(=O)c1cccnc1`, for which the CPE inhibition was 4.37%.
With `CCc1cccc(C)c1NC(=O)CSc1nc(-c2ccccc2F)nc2nc[nH]c12` the entry was “inactive”.
Consider `Cc1ccc(C(=O)N/C(=C/c2ccco2)C(=O)NCCc2c[nH]c3ccccc23)cc1`, for which the CPE inhibition was 0.17%.
With `CCOc1cc(C2Nc3ccccc3C(=O)N2c2ccccc2)c(Br)cc1OCC(=O)O` (stereo not given) the entry was “inactive”; with `CC1CCCCC1NC(=S)NC(=O)c1ccccc1Br` (stereo not given), 0.915%; with `C/C(=N\Nc1ccc([N+](=O)[O-])cc1)c1ccc(-n2nncc2C)cc1`, “inactive”.
The figure for `COc1cc(NS(=O)(=O)c2ccc(Cl)cc2)c(C(=O)O)cc1OC` is 0.06%; for `O=C(OC(C(=O)Nc1ccc(Cl)c(C(F)(F)F)c1)c1ccccc1)C1=COCCO1` (stereo not given) it is 16.4% (active); for `Cc1ccc(NC(=S)NC(C)CCc2ccccc2)cc1C` (stereo not given) it is 19.3% (active).
Regarding `O=C1C=C(c2ccc(Cl)c(C(F)(F)F)c2)C[C@@H](c2ccc3c(c2)OCO3)C1`, the CPE inhibition was 7.58%.
With `CCc1nnc(N2C(=O)c3ccc(Oc4ccc([N+](=O)[O-])cc4)cc3C2=O)s1` the figure was 0.2%; with `COc1ccc([C@H]2CC(=O)C=C(c3cc(C(F)(F)F)cc(C(F)(F)F)c3)C2)cc1`, “inactive”; with `Cc1cc(C)c(-c2csc(NC(=O)c3n[nH]c(=O)c4ccccc34)n2)c(C)c1`, 2.35%.
The figure for `CCN(CC)S(=O)(=O)c1cccc(NC(=O)CCSc2ccc(Cl)cc2)c1` is 11% (active); for `CCC1Nc2ncnc(N3CCOCC3)c2N(Cc2ccc(Br)cc2)C1=O` (stereo not given) it is “inactive”.
For the compound `COC(=O)CN1C(c2cccc(Cl)c2)=Nc2ccc(Cl)cc2C1c1ccccc1` (stereo not given), the CPE inhibition was 14.1% (active).
Take `O=C1[C@@H]2[C@@H]3C[C@@H]([C@H]4ON=C(c5ccc(Cl)cc5)[C@@H]34)[C@@H]2C(=O)N1c1ccc2c(c1)OCO2`: the CPE inhibition entry is “inactive”.
On to `CC(=O)N1c2ccccc2[C@H](C)[C@H]1C`, for which the CPE inhibition entry is “inactive”.
As for `O=C1CN(C(=O)COC(=O)/C=C/c2ccc(OC(F)F)cc2)c2ccccc2N1`, the CPE inhibition entry is “inactive”.
The figure for `CC[C@@]12C(=O)N(c3ccccc3)C(=O)N1[C@H](c1ccc(Br)cc1)[C@@H]1C(=O)N(C(C)(C)C)C(=O)[C@@H]12` is 5.79%; for `CC(C)C(=O)NCCc1c[nH]c2ccccc12` it is 0.48%.
`COC(=O)N(NC(=O)C(O)(c1ccccc1)c1ccccc1)c1ccccc1`: the CPE inhibition is 1.2%.
Consider `O=C(Nc1cc(Cl)ccc1Oc1ccccc1)c1ccc(F)cc1`, for which the CPE inhibition was 7.54% (active).
Take `O=C(CCC(=O)N1CCN(S(=O)(=O)c2ccc(Cl)cc2)CC1)NCc1ccccc1`: the CPE inhibition was 0.355%.
With `Cc1ccc(C)n1-c1ccc(NC(=O)c2ccccc2)cc1` the entry was “inactive”.
The figure for `COc1ccc(N(C(=O)CS(=O)CC(=O)Nc2ccc(F)cc2)C(C(=O)NC2CCCCC2)c2cccs2)cc1` (stereo not given) is 0.1%.
With `O=C(/C=C/c1cccc(Cl)c1)NCc1ccncc1` the figure was 0.12%.
`O=C(Nc1ccc(Cl)c(C(F)(F)F)c1)C(=O)N1CCCCC1`: the CPE inhibition was 1.26%.
The figure for `CC(=O)N1N=C(c2ccc(Br)cc2)CC1c1cn(C)c2ccccc12` (stereo not given) is 16% (active); for `O=C(CCc1nc2ccccc2c(=O)[nH]1)OCC(=O)c1ccc(C2CCCCC2)cc1` it is 1.97%.
The figure for `CCOC(=O)c1c(-c2ccc(F)cc2)csc1NC(=O)CCN1C(=O)c2ccccc2C1=O` is 1.4%; for `Cc1cc(Br)ccc1SCC(=O)OCC(=O)NC(C)c1ccccc1` (stereo not given) it is 0.13%.
The figure for `Cc1ccc(NC(=O)CSC2=NCCN2)cc1` is 0.905%; for `COc1ccccc1NC(c1cccnc1)c1ccc2cccnc2c1O` (stereo not given) it is 0.795%; for `O=C(NCc1ccccc1)c1onc(CSc2ccc(F)c(F)c2)c1C(=O)NCc1ccccc1` it is 0.575%.
With `Cc1ccc(-n2c(SCC(=O)N3c4ccccc4Sc4ccccc43)nnc2-c2ccncc2)cc1`, the CPE inhibition was 13.2% (active).
For the compound `O=C1CC(c2ccc(Cl)cc2)SC(N(c2ccccc2)c2ccccc2)=N1` (stereo not given), the CPE inhibition was 23.9% (active).
`COc1ccccc1NC(=S)N1CCN(C/C=C/c2ccccc2)CC1`: the CPE inhibition is 0.46%.
With `N#CC(C#N)=Cc1ccc(-c2ccc(S(=O)(=O)N=C(N)N)cc2)o1` the figure was 0.46%; with `O=C(CSc1ccc(Cl)cc1)Nc1cccc(-c2nnc(-c3ccco3)o2)c1`, 0.905%.
With `CC1=C(C#N)C(c2ccccc2)C2=C(N1)c1ccccc1C2=O` (stereo not given) the figure was 1.29%; with `O=[N+]([O-])c1ccc2nc(-c3ccccc3)cc(-c3ccccc3)c2c1`, 1.14%.
With `Cc1ccc(OCC(=O)NCC(=O)Nc2ccc(F)c(F)c2F)c([N+](=O)[O-])n1`, the CPE inhibition was 0.32%.
On to `O=C1S/C(=C/c2ccccc2)C(=O)N1CC(O)Cn1c2ccccc2c2ccccc21` (stereo not given), for which the CPE inhibition is 16.2% (active).
The figure for `Cc1ccc(NC(=O)c2ccc(NCCN)c([N+](=O)[O-])c2)cc1` is 3.98%; for `Cc1ccc(C(=O)O/N=C(\N)c2cccnc2)cc1[N+](=O)[O-]` it is 1.06%; for `COc1ccc(NC(=O)c2cc3c(s2)CCC(C)C3)cc1S(=O)(=O)N1CCOCC1` (stereo not given) it is 16.7% (active).
With `Cc1cccc(NC(=O)CN2C(=O)N/C(=C/c3cc(C)n(-c4ccncc4)c3C)C2=O)c1` the entry was “inactive”.
With `CCOC(=O)[C@@H]1[C@H]2COc3ccc(Br)cc3[C@@H]2N2C(=O)N(c3ccc(OC)cc3)C(=O)[C@]12C` the figure was 1.7%; with `CCCCn1c(-c2ccco2)n[nH]c1=S`, 1.02%; with `CN(CC(=O)Nc1ccc(S(=O)(=O)N2CCCC2)cc1)Cc1cccc(Cl)c1Cl`, 9% (active).
Regarding `CCOC(=O)C1=C(O)/C(=C/c2ccc(OCC(=O)O)c(OCC)c2)SC1=Nc1ccc(OC)cc1`, the CPE inhibition is 0.63%.
In the case of `Fc1ccc(NC(=S)N2CCCC2)cc1Cl`, the CPE inhibition is 0.335%.
The entry for `COc1cc(/C=C(\C#N)C(=O)NC2CCCCC2C)ccc1OS(=O)(=O)c1ccc(C)cc1` (stereo not given) is “inactive”; for `Cc1ccc(S(=O)(=O)c2nnn3c2nc(Nc2cccc(C)c2)c2ccccc23)cc1` it is “inactive”; for `Cc1ccc(S(=O)(=O)c2cc(OC(=O)c3ccco3)ccc2OC(=O)c2ccco2)cc1` it is 0.235%.
Take `CNC(=O)CSc1nnc(SCCC(=O)O)s1`: the CPE inhibition was 0.415%.
Take `CCOc1ccc(/C=C/C(=O)NCc2ccccc2)cc1`: the CPE inhibition result is “inactive”.
Take `Cc1cccc(NC(=S)N2CCCCCC2)c1`: the CPE inhibition was 0.335%.
Take `Cc1ccc(O)c(-c2cc(C(=O)Nc3ccc(S(=O)(=O)Nc4nc(C)cc(C)n4)cc3)[nH]n2)c1`: the CPE inhibition result was “inactive”.
With `Cc1ccc(-c2csc(NC(=S)NC(=O)c3cc4ccccc4o3)n2)cc1`, the CPE inhibition was 1.54%.
As for `COc1ccc(CC(=O)Oc2cc(C)[nH]c(=O)c2[N+](=O)[O-])cc1`, the CPE inhibition entry is “inactive”.
`COC(=O)N1[C@H](C)C=C[C@]1(Cc1ccccc1)C(=O)NCCCNc1ncc(C(F)(F)F)cc1Cl`: the CPE inhibition was 9.39% (active).
With `CCOC(=O)c1c(C(F)(F)F)cc(-c2ccc(F)cc2)nc1C` the entry was “inactive”.
With `Cc1cccc(Oc2nc3ccccn3c(=O)c2/C=C(\C#N)C(=O)NC2CCS(=O)(=O)C2)c1` (stereo not given) the figure was 1.43%; with `CCOc1ccc(Oc2c(/C=N/NC(=O)COc3ccccc3OC)c(C)nn2-c2ccccc2)cc1`, “inactive”.
For the compound `CCOC(=O)c1c(C)[nH]c(C=O)c1Cc1cccc(Cl)c1`, the CPE inhibition was 14.8% (active).
Consider `COc1cc(C(=O)OCC(=O)Nc2ccc(SC(F)F)cc2)cc(OC)c1OC`, for which the CPE inhibition result is “inactive”.
Consider `COc1ccc(C2=NN(C(=O)/C=C/c3ccccc3)C(c3ccccc3)C2)c(OC(C)=O)c1` (stereo not given), for which the CPE inhibition was 8.13%.
With `N#C/C(=C\c1ccc(Sc2ccccc2)o1)c1nc2ccccc2[nH]1`, the CPE inhibition is 13% (active).
The figure for `CCOC(=O)c1cc(-c2ccccc2)sc1NC(=O)C(C)C` is 0.57%.
With `Cc1cccc(CN2CCc3c(OCC(=O)N4CCCc5ccccc54)cccc3C2=O)c1` the figure was 4.05%.
The figure for `CCOc1ccc(/C=N/OCC(=O)NC(c2ccccc2)c2ccccc2)cc1` is 13.1% (active); for `O=C(Nc1nc2c(s1)CCCC2)c1cc(-c2ccccc2)nc2ccccc12` it is 5.19%; for `COCCCNC(=O)c1cccc2c(=O)c(C)c(-c3ccccc3)oc12` it is 0.515%.
Turning to `C=CCNC(=O)C12CCC(C)(C(=O)C1Br)C2(C)C` (stereo not given), the CPE inhibition was 0.36%.
The figure for `Cc1ccc(NC(=O)CSc2nn(-c3ccc(Cl)cc3)c(=S)s2)cc1S(=O)(=O)N(C)C` is 2.52%.
The entry for `CC1c2ccccc2SC(CCCN(C)C)c2ccccc21` (stereo not given) is “inactive”.
Regarding `CCCCn1c(=N)n(CCOc2ccc(C)cc2)c2ccccc21`, the CPE inhibition result is “inactive”.
With `Cc1cccc(Oc2nc(CN3CCOCC3)nc3sc4c(c23)CCCC4)c1` the figure was 15.4% (active).
Consider `CCOC(=O)C1=C(C)N(Cc2ccccc2)C(=O)NC1c1ccccc1OS(=O)(=O)c1ccccc1[N+](=O)[O-]` (stereo not given), for which the CPE inhibition was 14.2% (active).

Values taken from PubChem BioAssay AID540333 (Southern Research Specialized Biocontainment Screening …, 2011).
